Common to all, as to assay: NCI-60 one-dose screen, 48 h (100 = growth as untreated, 0 = no growth, -100 = all killed)
Common to all, as to settings: 10 µM unless noted

Assay [1] relates to DU-145 prostate.
For assay [2], the system named is K-562 leukemia.
Assay [3] deals with MALME-3M melanoma.
The subject of assay [4] is MDA-MB-231 breast.
In assay [5] the test system is SF-268 CNS.
Assay [6] has as its system SF-295 CNS.
For assay [7], the system named is SF-539 CNS.
In assay [8] the test system is M14 melanoma.
In assay [9] the test system is UACC-257 melanoma.
Assay [10] deals with RXF 393 renal.

This is part of a sample that, as a whole, favours compounds with a hit. Of some 83,000 tested, about 20% had one in any assay.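 Method: cells in 96-well plates; compound added at one concentration; 48 h incubation; percent growth measured; values under 10 scored active.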 Values without a mark were called inactive. Calls of active or inactive are those of the source.

`CCSc1ncc(Br)c(Sc2nc(N)nc3nc[nH]c23)n1`: the growth was 43.1% in [1]; 26.6% in [2]; 36.2% in assay [3]; 40.9% in assay [4]; 44.8% in [5]; 38.6% in assay [6]. In addition, the growth in assay [7] is 60.1%; in [8], 31.7%.
Consider `CC1Cc2ccccc2N1C(=O)c1ccc(C(=O)c2ccccc2)cc1` (configuration not stated), for which the growth was 79.7% in [1]; 85.6% in assay [2]; 73% in assay [3]; 91.3% in assay [4]; 92.1% in [5]; 84% in assay [6]. Also, the results for the growth in assay [7], in assay [9] and in assay [8] were 96.3%, 30.1% and 83.5%, respectively.
Consider `FC(F)(F)c1cc(-c2nnc3n2N=C(N2CCCC2)CS3)cc(C(F)(F)F)c1`, for which the growth in assay [1] was 86.8%; in [2] it was 70.7%; in [3], 83.4%; in [4], 59.6%; in assay [5] it was 74.9%; in assay [6] it was 45.9%. For the same compound, the growth in assay [7] was 30%; in assay [9], 93.2%; in assay [8] it was 100%.
In the case of `COc1ccc2cc(-c3nc4ccccc4[nH]3)c(=O)oc2c1`, the growth in assay [1] is 114%; in [2], 96.8%; in assay [3], 103%; in assay [4] it was 104%; in assay [5] it was 110%; in assay [6], 105%. For the same compound, the growth was 98.8% in assay [7], 45.9% in assay [9] and 93.7% in assay [8].
Regarding `COc1cccc(-c2nc3cc(NC(=O)c4ccc(Cl)c(C#N)c4)ccc3o2)c1`, the growth is 8.18% (active) in assay [1]; 8.47% (active) in [2]; -56.5% (active) in assay [3]; 8.99% (active) in assay [4]; -5.11% (active) in [5]; 25.3% in assay [6]. In addition, the growth in assay [7] was -70.7% (active); in assay [9], 4.33% (active); in [8], -82.7% (active).
Take `O=C(c1ccc(N2CCOCC2)cc1[N+](=O)[O-])N1CCOCC1`: the growth in [1] was 114%; in [2], 159%; in [3], 103%; in [4] it was 134%; in [5], 110%; in [6], -38.9% (active). For the same compound, the growth is 107% in assay [7], 43.9% in assay [9] and 107% in assay [8].
As to `Nc1ccc(Oc2c(F)c(F)c(Oc3ccc(N)cc3)c(F)c2F)cc1`, the growth in assay [1] is 107%; in assay [2], 93.3%; in assay [3] it was 87.1%; in assay [4], 109%; in assay [5] it was 97.9%; in assay [6] it was 103%. The growth in [7] is 111%; in assay [9] it was 9.12% (active); in assay [8] it was 99.1%.
On to `O=c1[nH]cc(Nc2cc(Cl)c3nonc3c2[N+](=O)[O-])c(=O)[nH]1`, for which the growth was 111% in assay [1]; 108% in assay [2]; 109% in assay [3]; 104% in assay [4]; 126% in assay [5]; -37.1% (active) in assay [6]. In addition, the growth in assay [7] is 101%; in assay [9], 25.2%; in [8], 99.7%.
Turning to `O=C(/C=C/c1ccc([N+](=O)[O-])cc1)c1ccc2c3c(cccc13)CC2`, the growth is 38.7% in [1]; 44.8% in assay [2]; 79.7% in assay [3]; 81.4% in assay [4]; 80.9% in assay [5]; -17.9% (active) in assay [6]. Moreover, the growth is 33.1% in assay [7], 3.27% (active) in [9] and 95.3% in assay [8].
Take `O=C(O)C1CCN(S(=O)(=O)c2ccc(-c3ccccc3)cc2)CC1`: the growth in assay [1] is 114%; in assay [2], 109%; in assay [3] it was 127%; in [4] it was 98.7%; in assay [5], 108%; in assay [6], 192%. For the same compound, the growth in [7] was 109%; in assay [9], 56.2%; in [8], 109%.
Turning to `COc1ccc(NC(=O)[C@@H]2C[C@H]2c2ccccc2)c(C(N)=O)c1`, the growth in assay [1] was 105%; in [2], 71.8%; in assay [3] it was 91%; in [4], 87.9%; in [5], 97.9%; in [6] it was 100%. Further, the growth in [7] is 99.7%; in assay [9], 92.9%; in assay [8], 91.4%.
As for `Cc1cc2ccccn2c1C(=O)c1ccc(C(=O)c2ccccc2)cc1`, the growth in [1] is 85.8%; in [2] it was 94.3%; in assay [3], 76.8%; in assay [4], 91%; in assay [5], 99.7%; in [6], 83.2%. For the same compound, the results for the growth in assay [7], in [9] and in assay [8] were 98.7%, 43.4% and 91.1%, respectively.
As for `Cc1ccc(S(=O)(=O)N2CCN(C(=O)CSc3nc4ccc(C)cc4[nH]3)CC2)cc1`, the growth in assay [1] was 109%; in assay [2], 74.8%; in assay [3], 126%; in assay [4], 92.3%; in assay [5] it was 101%; in assay [6], 159%. Also, the growth is 110% in [7], 63.4% in assay [9] and 101% in assay [8].
Consider `O=C1Nc2ccc(Cl)cc2[C@@](C#CC2CC2)(C(F)(F)F)O1`, for which the growth in [1] is 104%; in assay [2], 67.3%; in assay [3], 93.4%; in assay [4], 86.5%; in [5], 117%; in assay [6] it was 82%. Moreover, the growth in [7] was 104%; in [9], 79.9%; in assay [8], 86.2%.
With `O=C(Nc1nn2c(-c3cc(C(F)(F)F)cc(C(F)(F)F)c3)nnc2s1)C1CCCC1`, the growth was 33.1% in [1]; 6.69% (active) in assay [2]; 10.4% in [3]; -32% (active) in [4]; 28.4% in assay [5]; 1.49% (active) in assay [6]. Also, the growth in [7] was 12.8%; in [9] it was 4.69% (active); in assay [8] it was 7.59% (active).
`Cc1nn(-c2nc3ccccc3s2)c(C)c1Oc1ccccc1O`: the growth in assay [1] was 68.2%; in assay [2] it was 31.8%; in [3], 76.9%; in [4], 70.8%; in [5] it was 60.5%; in assay [6], 58.8%. For the same compound, the growth in [7] was 60.9%; in assay [9], 104%; in [8], 63.7%.
In the case of `COc1cc(-c2n[nH]nc2-c2ccccn2)cc(OC)c1OC`, the growth is 112% in [1]; 90.6% in [2]; 90.5% in assay [3]; 98.3% in [4]; 114% in assay [5]; 115% in assay [6]. Further, the growth in assay [7] is 104%; in [8], 113%.
As to `CCC(=O)Nc1cc2c(cc1Cl)-c1ccccc1C2`, the growth in [1] was 109%; in assay [2], 104%; in assay [4], 74.5%; in assay [10], 102%; in assay [5], 84.3%; in assay [6], 121%. In addition, the growth in [7] is 94.3%; in [9], 96.6%; in [8], 102%.
As to `COCCCNS(=O)(=O)c1ncnc2nc[nH]c12`, the growth is 98.5% in assay [1]; 109% in assay [2]; 107% in assay [3]; 124% in assay [4]; 106% in assay [5]; 129% in assay [6]. For the same compound, the growth in assay [7] is 99.1%; in assay [8] it was 92.6%.
In the case of `CN(C)CCCNc1nn2c(=O)c3ccccc3nc2c2ccccc12`, the growth in assay [1] is 81.4%; in [2], 41%; in assay [3], 66.4%; in assay [4], 77.1%; in assay [5], 61%; in assay [6] it was 47.9%. The growth in assay [7] is 41.2%; in [8], 89.2%.
Regarding `NS(=O)(=O)N(c1cc(C(F)(F)F)cc(C(F)(F)F)c1)C1CCN(Cc2ccc(C(F)(F)F)cc2)CC1`, the growth was 8.8% (active) in assay [1]; 21% in [2]; 71.2% in assay [3]; 19.1% in assay [4]; 38.5% in [5]; 49.8% in assay [6]. The growth in assay [7] is 0.806% (active); in assay [8], -0.587% (active).
Turning to `CC(=O)Nc1c(Cl)cc2c(c1Cl)Cc1ccccc1-2`, the growth in [1] is 108%; in [2], 104%; in assay [4], 80.3%; in assay [10], 104%; in assay [5], 111%; in [6], 132%. Besides, the growth in assay [7] is 105%; in [9], 106%; in [8] it was 107%.
For the compound `COC(=O)C1(NC(=O)CNC(=O)OCc2ccccc2)CCCC1`, the growth in assay [1] was 114%; in assay [2], 98.7%; in assay [4], 95.8%; in assay [10], 105%; in assay [5], 114%; in assay [6] it was 117%. Besides, the values for the growth in [7], in assay [9] and in assay [8] were 99.4%, 106% and 105%, respectively.
For the compound `COc1ccc(-c2ccc(O)c(C(=O)/C=C/c3cc(OC)c(OC)c(OC)c3)c2)cc1`, the growth is 83.7% in assay [1]; 56.5% in [2]; 85.6% in assay [4]; 94.5% in assay [10]; 79.6% in assay [5]; 92.4% in assay [6]. Further, the growth in assay [7] is 96.8%; in assay [9], 86.6%; in [8] it was 93.6%.
As to `CCN(CC)c1ccc(C(=C2C=CC(=[N+](CC)Cc3cccc(S(=O)(=O)O)c3)C=C2)c2ccc(N(CC)Cc3cccc(S(=O)(=O)O)c3)cc2)cc1`, the growth was 37.2% in assay [1]; 7.9% (active) in [2]; 59.4% in [3]; 62.3% in assay [4]; 34.5% in [5]; 15.5% in assay [6]. Further, the growth is 62.1% in [7] and 19.5% in assay [8].
Turning to `O=C(Oc1ccccc1)C(Br)C(Br)c1ccccc1` (configuration not stated), the growth was -38.7% (active) in assay [1]; -44.2% (active) in assay [2]; 101% in assay [4]; 98.2% in assay [10]; 78.7% in assay [5]; 130% in assay [6]. The growth in assay [7] was 110%; in [9], 93.9%; in assay [8] it was 102%.
For the compound `O=C(/C=C/c1c(-c2ccccc2)[nH]c2ccccc12)S(=O)(=O)c1ccccc1`, the growth was 76% in assay [1]; 9.37% (active) in assay [2]; 88.2% in assay [3]; 63.3% in [4]; 89.5% in assay [5]; 63.5% in assay [6]. The values for the growth in assay [7] and in assay [8] were 89.5% and 51.7%, respectively.
As to `Cc1cc(C)c2c(N)c3cccc(C)c3nc2n1`, the growth in assay [1] was 2.87% (active); in assay [2], -11.1% (active); in [3], -23.3% (active); in assay [4], 14.7%; in assay [5] it was 9.97% (active); in assay [6] it was 1.7% (active). For the same compound, the growth in [7] was 1.42% (active); in assay [8] it was -35.1% (active).
Take `O=[N+]([O-])c1ccc(N=Nc2c(Cl)cc(O)cc2Cl)cc1`: the growth in assay [1] was 11.1%; in assay [2], 1.93% (active); in assay [4] it was -35.6% (active); in [10], 7.36% (active); in assay [5], -5.79% (active); in [6], -55.6% (active). Moreover, the growth in assay [7] was -2.1% (active); in assay [9], -21.5% (active); in assay [8], -30% (active).
For `C(=C1c2ccccc2-c2ccccc21)c1ccccn1`, the growth in assay [1] is 106%; in assay [2], 19.6%; in assay [4], 62.2%; in assay [10], 80.6%; in assay [5], 82.7%; in assay [6] it was 71.3%. Moreover, the growth is 72.2% in assay [7], 91.1% in assay [9] and 33.4% in [8].
